Compound activity from PubChem BioAssay.
A selection: hits, their analogues and other compounds. The true share with any hit is near 4.5%.
ALR inh = blocks human ALR sulfhydryl oxidase activity; P55789; purified ALR, DTT oxidation, H2O2 HRP-luminol luminescence; inhibition, % (concentration not given with the values); 3.8% of 290,000 active;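 active means mean replicate inhibition above about 79%, with every replicate also reaching it, limit read from the data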
Rce1 inh = inhibitors of yeast Ras-converting enzyme | calls only | 0.27% of 290,000 active | Q03530 | yeast membranes, quenched prenylated peptide cleavage fluorescence | AID 2563;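 active means fall in fluorescence gain of 50% or more versus controls, with final raw signal at or below 3038400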;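 further: plate controls were neutral control wells for no effect and wells lacking membranes for full effect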
Rtt109 HAT inh = C. albicans Rtt109 histone acetyltransferase inhibition | AID 540336 | Q5AAJ8 | purified Rtt109/Vps75, ThioGlo CoA-SH fluorescence, 4 h | inhibition, % at 34.9 µM | 0.16% of 330,000 active;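 active means inhibition of at least 50% in every replicate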
Target sequence (Q5AAJ8 whole entry, looked up): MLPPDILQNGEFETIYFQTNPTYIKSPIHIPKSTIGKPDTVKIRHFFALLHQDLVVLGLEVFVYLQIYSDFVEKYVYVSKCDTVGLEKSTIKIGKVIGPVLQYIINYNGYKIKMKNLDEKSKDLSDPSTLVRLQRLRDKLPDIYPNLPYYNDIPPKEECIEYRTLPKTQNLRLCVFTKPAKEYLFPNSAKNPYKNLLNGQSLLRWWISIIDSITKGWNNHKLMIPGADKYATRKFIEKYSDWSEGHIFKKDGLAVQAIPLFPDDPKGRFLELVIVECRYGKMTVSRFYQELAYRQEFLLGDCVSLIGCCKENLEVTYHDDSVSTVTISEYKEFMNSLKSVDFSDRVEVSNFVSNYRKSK
HDAC3 inhib = inhibitors of human histone deacetylase 3; O15379; recombinant HDAC3, fluorogenic peptide/trypsin coupled, fluorescence; inhibition, % at 8.3 µM; 0.15% of 320,000 active; in the data active means inhibition above about 26%, passing the limit was not always enough
GRK2 aptamer HTS = human GRK2 inhibition via aptamer displacement | P25098 | bead flow cytometry, FAM-aptamer displacement from GRK2 | inhibition of aptamer binding, % at 10 µM | 0.59% of 330,000 active | AID 488847;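 active means inhibition of aptamer binding above 40%, roughly 3 SD of noise, on plates passing a quality check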;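 further: median bead fluorescence of bound FAM aptamer so fluorescent compounds give negative values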
Efflux pump inh = blocks antifungal efflux pumps in multiplex yeast assay. inhibition, % at 10 µM. S. cerevisiae Candida pump triplex, Nile Red efflux. 0.44% of 330,000 active;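 active means plate passing quality check with inhibition over a set limit, or well fluorescence over plate mean plus 4 SD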;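 further: Nile Red retained in pooled yeast measured as flow cytometry median fluorescence; 0% = buffer negative control and 100% = Enniatin B positive control; higher means more Nile Red kept so more efflux inhibition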
* marks the source's active call; other numbers are inactive results; i = inactive; ? = inconclusive; nt = not tested or not shown; + = active, no number.

SMILES	ALR inh	Rce1 inh	Rtt109 HAT inh	HDAC3 inhib	GRK2 aptamer HTS	Efflux pump inh
CC(C(=O)O)N1CCCCC1 (stereo not drawn)	nt	i	-14.5	nt	0.0	0.0
Cc1ccc(S(=O)(=O)N2CCOCC2)cc1C(=O)OCCOc1cccc(Cl)c1	-17.3	i	8.4	-1.6	0.0	0.4
N#CC(C(=O)Nc1cccc(Cl)c1)=C1Nc2ccccc2N1	-0.2	i	3.8	-3.8	0.0	0.1
O=[N+]([O-])c1ccccc1/C=N/n1c(C(F)(F)F)n[nH]c1=S	94.9*	i	1.9	9.1	2.0	-0.2
Oc1cccc(Nc2nc(N3CCOCC3)nc(N3CCOCC3)n2)c1	83.7*	i	5.4	-2.2	0.0	0.0
COc1ccc(N2CCN(CCC3Oc4cc([N+](=O)[O-])ccc4NC3=O)CC2)cc1 (stereo not drawn)	86.0*	i	9.2	-6.1	2.0	0.1
Cc1cc(/C=c2\sc3nc4ccccc4n3c2=O)c(C)n1-c1ccc(C(=O)O)cc1	nt	i	14.7	nt	nt	nt
Nc1o[nH]c(=O)c1C1CCCCC1	nt	nt	7.5	nt	nt	nt
CCOc1ccc(-c2nc(CCl)cs2)cc1OC	98.8*	+	11.9	-21.8	1.0	-0.2
CCn1cc(SCC(N)=O)c2ccccc21	95.6*	i	-10.1	-7.6	3.0	-0.1
COc1cc(/C=N/NC(=O)c2ccc3c(c2)OCCO3)cc(Cl)c1O	94.2*	i	?	-31.4	5.0	0.5
Cc1cccc(N=CC=C2OC(C)(C)C(C)(C)O2)c1	nt	i	-1.8	nt	11.0	-0.8
O=C(O)c1ccc(/C=N/n2cc(-c3ccccc3)[nH]c2=S)cc1	99.1*	i	5.5	9.3	4.0	0.0
COC(=O)c1ccc(NC(=O)c2ccc(NS(=O)(=O)c3cccc4cccnc34)cc2)cc1	5.1	i	-2.3	2.1	2.0	-0.3
COC(=O)c1c(NC(=O)c2cccc(S(=O)(=O)N3CCN(C)CC3)c2)sc(C)c1C	nt	i	18.4	8.6	0.0	0.0
COc1ccc(/C=C2\SC(=O)N(CCCC(=O)Nc3ccc(C(=O)O)cc3)C2=O)cc1OC	nt	i	-6.1	1.2	2.0	3.5
Cn1c(=O)oc2cc(S(=O)(=O)NCc3cccnc3)ccc21	nt	i	-7.7	-3.5	0.0	0.1
O=C(O)C1C2OC(C(Br)C2Br)C1C(=O)O (stereo not drawn)	nt	nt	-1.0	nt	nt	nt
O=C(CSC1=NCCS1)Nc1nc2ccccc2s1	90.4*	i	16.9	-0.2	0.0	-0.1
COc1ccc(C(=O)NCC(c2cccnc2)N2CCN(c3ccccc3)CC2)cc1OC (stereo not drawn)	98.1*	i	-3.6	7.7	0.0	0.0
CCOc1cc(/C=N/Nc2nc(C)cc(=O)[nH]2)ccc1O	95.8*	i	5.9	-0.8	0.0	0.5
Cc1ccc(CNS(=O)(=O)c2cc3c(cc2C)N(C)CCO3)cc1	88.8*	i	4.1	nt	0.0	-0.2
CCN(CC)c1ccc(/C=N\N2CCN(Cc3ccc(C)cc3)CC2)cc1	97.9*	i	4.6	-4.7	0.0	-0.2
CC(C)(C)NC(=O)NC(=O)CSc1n[nH]c(-c2ccccc2Br)n1	96.3*	i	-0.4	0.6	0.0	0.2
O=C(CN1C(=O)NC2(CCCc3ccccc32)C1=O)NCc1ccc(Cl)cc1Cl (stereo not drawn)	4.7	i	11.7	1.5	4.0	-0.3
O=C(Nc1nc2ccc(C(=O)N3CCCCC3)cc2s1)C1CCCCC1	9.4	i	-13.1	-7.6	0.0	-0.1
COc1cc(/C=N/NC(=O)c2cc[n+]([O-])cc2)ccc1O	99.1*	i	2.2	9.6	0.0	-0.2
CCOC(=O)c1ncccc1NC(=O)CC(=O)Nc1cccnc1C(=O)OCC	23.8	i	nt	1.7	0.0	0.1
O=C(O)CCn1nnc(-c2cccs2)n1	1.2	i	3.5	0.7	1.0	0.2
